Source: PubChem (National Center for Advancing Translational Sciences (NCATS))
SNCA expr inh = Primary qHTS assay for inhibitors of alpha-synuclein gene (SNCA) expression | HEK-293 SNCA-luciferase knock-in, luminescence, 24 h | 140,000 compounds, 0.17% hits | AID 1671194, 2021 | Potency, µM (series often up to 57.2 µM), actives largely listed as inhibitors; note: nearly all actives have a fitted effect of over 45% in size
SNCA viab count = GF-AFC viability counterscreen for inhibitors of alpha-synuclein gene (SNCA) expression; HEK-293-SNCA-luc viability, GF-AFC fluorescence, 24 h; Potency, µM (series often up to 57.1 µM), hits mostly cytotoxic; 150,000 compounds, 0.12% hits; note: nearly all actives have a fitted effect of over 30% in size
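Cytotoxicity counterscreen: after 24 h compound treatment of genome-edited SNCA-luciferase HEK-293 cells, live-cell protease substrate GF-AFC read by fluorescence after 30 min; activity scaled between DMSO (0%) and medium-only (-100%), curves Hill-fitted.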
KDM5B inhibitor = Primary screen for KDM5B Histone Demethylases FDH-coupled qHTS. Lysine-specific demethylase 5B (Homo sapiens), Q9UGL1. KDM5B demethylase, FDH-coupled NADH fluorescence (FDH is formaldehyde dehydrogenase). Potency, µM (doses to about 57.7 µM), actives largely listed as inhibitors. 220,000 compounds, 2.6% hits. AID 1347165, 2019; note: nearly all actives have a fitted effect of over 70% in size
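Compound dilutions met 200 nM (final) KDM5BΔAP for 10 min at room temperature before substrate addition. The substrate mix held 12.5 µM H3K4me3 with cofactors 25 µM α-ketoglutarate and 50 µM Fe²⁺. NADH signal gain over 30 min defined activity.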
IP6K1 inh = Primary qHTS assay for small molecule inhibitors of Inositol hexaphosphate kinase 1 (IP6K1); Inositol hexakisphosphate kinase 1 (Homo sapiens), Q92551; IP6K1 kinase, ADP-Glo luminescence, 2 h; stronger effect = lower value; activity change, % (series mostly up to about 58 µM); 140,000 compounds, 0.81% hits; in the data active = activity change below about -25%
Target sequence (Q92551 whole entry, looked up): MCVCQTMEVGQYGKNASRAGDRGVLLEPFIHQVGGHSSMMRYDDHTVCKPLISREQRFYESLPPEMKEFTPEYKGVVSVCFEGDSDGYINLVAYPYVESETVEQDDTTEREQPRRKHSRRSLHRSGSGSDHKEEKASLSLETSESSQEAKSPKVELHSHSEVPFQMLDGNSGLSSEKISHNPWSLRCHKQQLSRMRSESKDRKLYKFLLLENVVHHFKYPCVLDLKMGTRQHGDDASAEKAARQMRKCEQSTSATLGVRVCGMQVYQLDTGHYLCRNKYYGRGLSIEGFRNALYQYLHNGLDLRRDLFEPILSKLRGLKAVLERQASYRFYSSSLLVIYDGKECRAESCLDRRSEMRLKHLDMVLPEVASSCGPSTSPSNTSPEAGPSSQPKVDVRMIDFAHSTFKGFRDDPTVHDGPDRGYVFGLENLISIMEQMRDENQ
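ADP-Glo luminescence measures ADP made by human IP6K1 during a 2 h RT reaction with ATP/IP6 (mix at 1.3 mM/130 uM); top library doses 57.5 and 19.1 uM final.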
A number is an active result; – = inactive; ? = inconclusive; · = not tested or not shown. In the library only some 2.8% were active in any assay of this set; here they are far more common. Unless noted, calls come from the whole dose curve; as a rule, active = well fitted curve in the direction sought with a large enough effect; inconclusive = small, poorly fitted or top-dose-only effect, or another doubt; inactive = no such curve, though single readings can be large; an effect the other way counts as inactive or inconclusive.

SMILES | SNCA expr inh | SNCA viab count | KDM5B inhibitor | IP6K1 inh
O=C(NCc1ccc(Cl)cc1)c1ccc2nnc(-c3cccnc3)n2c1 | – | – | · | –
Cc1csc(SCC(=O)c2ccc(O)cc2O)n1 | · | · | – | ·
CCCOc1ccc(NC(=O)CC2SCCNC2=O)cc1 (stereo not drawn) | · | · | – | ·
COc1ccc2c(COC(=O)c3ccc4ccccc4c3O)cc(=O)oc2c1 | · | · | – | ·
O=C1NC2(CCCN(Cc3ccc(OC(F)(F)F)cc3)C2)COc2ccccc21 (stereo not drawn) | – | – | 35.5µM | –
CC(C)c1ccc(-n2nnnc2SCCCn2c(=O)c3c(ncn3C)n(C)c2=O)cc1 | · | · | – | ·
Cc1cccc(C)c1-c1nc(C(=O)NCc2cccnc2)n2ccccc12 | – | – | 25µM | –
Cc1nnc2ccc(N3CCC(NC(=O)c4ccc(Cl)cc4)C3)nn12 (stereo not drawn) | · | · | · | –
Cc1cccc2ncc(C(=O)NCc3cc4n(n3)CCCNC4)c(=O)n12 | – | – | 28.2µM | –
Cc1ccccc1C(=O)N1CCC(N2CCCCCC2=O)CC1 | – | – | 20µM | –
O=C(Nc1ccc(Cl)cc1)c1cc(S(=O)(=O)NC2CCCCCC2)ccc1F | ? | ? | – | –
Cc1ccc(C)c(NC(=O)CCc2ncc(-c3ccc(F)cc3F)o2)c1 | · | · | – | ·
O=C(Nc1ccc(Oc2ccccc2)cc1)O[C@@H]1CO[C@H]2[C@@H]1OC[C@@H]2NC(=S)Nc1cccc2ccccc12 | ? | – | 32µM | –
NC(=O)NCC(=O)N1CCc2onc(-c3cccc4ccccc34)c2C1 | – | – | ? | –
Cc1ccc(-c2ccc3nnc(CNC(=O)c4cc(F)ccc4F)n3n2)cc1 | – | – | 25.1µM | –
O=C(O)c1ccc(CN2Cc3[nH]cnc3C[C@H]2c2nc(-c3ccc(F)c(Cl)c3)no2)cc1 | – | – | 25.1µM | –
COc1cccc(Nc2ncc3c(n2)C(C)(C(=O)Nc2nc(C)cs2)CC3)c1 (stereo not drawn) | – | – | 35.5µM | –
COCCn1cnc2ccc(-c3cccc(O)c3)nc2c1=O | ? | – | – | –
Cn1cc2c3c(cccc31)CN(C(=O)CC(C)(C)C)CC2 | – | – | 32µM | –
Cc1ccc(C(=O)NC2CCN(c3cc(-c4cccs4)[nH]n3)CC2)cc1F | – | – | ? | –
COc1nc(-c2ccc(OC)c3ncccc23)ncc1F | – | – | 31.6µM | –
Cn1ncc2c(C(=O)NCC3CC3)cc(-c3ccc(C(F)(F)F)cc3)nc21 | · | · | · | –
CC(C)c1noc(-c2cccn3c(CNC(=O)CCc4ccccc4)nnc23)n1 | – | – | 14.1µM | –
COCCn1cc2c3c(cccc31)CN(C(=O)c1cccc(C(F)(F)F)c1)CC2 | ? | ? | 28µM | –
COc1ccc(-c2cn3cc(C(=O)NCc4cccc(C(F)(F)F)c4)nc3s2)cc1 | – | – | · | –
SMILES | SNCA expr inh | SNCA viab count | KDM5B inhibitor | IP6K1 inh
Cc1ccc(-c2ccccc2CN2CCC(C(=O)N3CCN(c4ncccn4)CC3)CC2)cc1Cl | ? | – | · | –
Cc1ccc(C)c(C(=O)NCc2nnc3ccc(-c4ccc(C)c(C)c4)nn23)c1 | – | – | 14.1µM | –
CC(C)CNc1ccc2c(n1)C(C)(C(=O)NC1CCC(O)CC1)CN(Cc1ccccc1)C2 (stereo not drawn) | ? | – | – | –
COC(=O)[C@@H]1Cc2c([nH]c3ccccc23)[C@H]2C[C@@H](NC3CC3)C[C@@H](c3ccc(F)cc3)N21 | 28µM | ? | – | –
O=C(NCCc1cccc(F)c1)C1CC(=O)N(c2n[nH]c3cccc(F)c23)C1 (stereo not drawn) | – | – | 22µM | –
O=C(OC1CCCCC1)c1cccc(CS(=O)(=O)c2ccccc2)c1 | · | · | – | ·
Cc1nc2scc(CC(=O)N3CCCC3)n2c(=O)c1-c1cc(C)n(-c2ccc(C(C)C)cc2)n1 | – | – | 25µM | –
CNC(=O)[C@@H]1CN(C(=O)c2ccc(C)[nH]c2=O)C[C@H]1c1nc(COC)no1 | – | ? | 25µM | –
CCC(O)c1cc2n(n1)CCN(C(=O)CCc1cn3ccccc3n1)C2 (stereo not drawn) | – | – | 11.2µM | –
O=C(Cc1ccc(F)cc1)NCc1nnc2c(-c3nc(C4CC4)no3)cccn12 | ? | – | 32µM | –
Cc1ccc(NC(=O)Cn2nc3c(cc2=O)CCCCC3)cc1C | – | – | – | –
O=C1CCCN1CC1CCN(C(=O)c2ccc(N3CCC(CO)C3)nc2)CC1 (stereo not drawn) | – | – | ? | –
Cc1c(C=O)c(C)n(-c2cccc(Cl)c2)c1C | · | · | – | ·
O=c1c2nc(-c3ccncc3)ccc2ncn1-c1ccccc1 | – | – | – | –
COc1cc2c(cc1OC)C(C[C@H]1CN(C(=O)Nc3ccc(F)cc3)CC[C@H]1CC(=O)O)=NCC2 | – | – | 28µM | –
COc1ccc(-c2noc([C@@H]3CCCN3C(=O)Cc3ccc(C)cc3)n2)cc1 | – | – | – | –
Cc1ccc(-c2cn3c(n2)sc2cc(C(=O)NCCCN4CCCCCC4)ccc23)cc1 | ? | ? | ? | –
CCCc1cc(NCCN(C)C)n2nc(C)c(-c3ccccc3)c2n1 | · | · | – | ·
COc1cc(F)ccc1-c1cc2c(nc1OC)nc(CC1CC1)n2C | – | – | 35µM | –
COc1ccc(C(=O)NCc2nnc3ccc(-c4ccc(C)c(C)c4)nn23)cc1F | ? | ? | 31.6µM | –
COC(=O)[C@@H]1Cc2c([nH]c3ccccc23)[C@H]2C[C@@H](N3CCOCC3)C[C@@H](c3ccc(F)cc3)N21 | – | – | 13µM | –
Cc1c(O)nc(SCC(=O)Nc2cccc(C(F)(F)F)c2)n(-c2ccccc2)c1=O | · | · | – | ·
COc1ccc2[nH]cc(CCNC(=O)C3CC(=O)N(c4n[nH]c5cccc(F)c45)C3)c2c1 (stereo not drawn) | – | – | 22µM | –
CN(C)C[C@@H]1CN(c2ncccn2)C[C@H]1NS(=O)(=O)c1ccc(C#N)cc1 | – | – | ? | –
CCC(C)S(=O)(=O)c1oc(-c2ccc(F)cc2)nc1S(=O)(=O)c1ccc(F)cc1 (stereo not drawn) | ? | 28µM | ? | –
SMILES | SNCA expr inh | SNCA viab count | KDM5B inhibitor | IP6K1 inh
Cc1cccc(C)c1OCc1cc(=O)n2c(-c3ccccc3)csc2n1 | – | – | – | –
CC(=O)Oc1c(-c2ccc(NC(=O)c3ccco3)cc2)c(C2CC2)nn1-c1cccc(C)c1 | – | – | 32µM | –
COCCNC(=O)C(NC(=O)c1ccccc1)C1CCN(C(=O)C2CC2)CC1 (stereo not drawn) | – | – | 18µM | –
Cc1nn(-c2ccccc2)c2c1C(C)N(C1CCN(C(=O)Nc3ccc(Cl)cc3)C1)C2=O (stereo not drawn) | · | · | · | –
O=C(Cn1nc(-c2cccc([N+](=O)[O-])c2)c2ccccc2c1=O)NC1CCCCC1 | · | · | – | ·
COc1ccc(C2Cn3nnc(-c4noc(-c5ccccc5Cl)n4)c3CO2)cc1 (stereo not drawn) | – | – | – | –
COc1ccc(-c2nn(-c3ccc(C)cc3C)c(OC(C)=O)c2-c2ccc(NC(C)=O)cc2)c(OC)c1 | – | – | 32µM | –
O=C(N[C@H]1CCN2C(=O)c3cc(-c4cccs4)ccc3NC(=O)[C@H]12)C1CCCC1 | – | – | 40µM | –
O=C(c1cc(-c2ccccc2F)cc2c1OCCN2Cc1cccnc1)N1CC(O)C1 | – | – | 40µM | –
